Screening results from PubChem.
Pf growth 96h – P. falciparum growth inhibition at 96 hour, primary screen for plastid delayed-death inhibitors. P. falciparum luciferase reporter growth, 96 h. Potency, µM (series often up to 28.7 µM), usual class: inhibitors. 320,000 tested, 6.9% active. AID 504834
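Cell-based qHTS: luciferase-tagged P. falciparum in erythrocytes (2% hematocrit, 0.05% parasitemia final) incubated with compounds for 96 hours, 37 C, 5% CO2; luciferase detection reagent then added and luminescence measured.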
HCV inhibitor – blocks hepatitis C virus; 340,000 tested, 3.4% active; Huh7.5.1 HCVcc-Cre infection, luciferase reporter, 44 h; Potency, µM (doses to about 41.8 µM), usual class: inhibitors; AID 651820
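Luciferase read-out (15 sec integration) after a 15 min room-temperature substrate step quantifies HCVcc-Cre infection. Cells, 1,000 per well, had compound added 4 h post-plating, then virus at ~0.5 moi, and were cultured 44 h.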
AMA1 RON2 block – inhibitors of Plasmodium falciparum AMA1-RON2 interaction. 360,000 tested, 0.2% active. AlphaScreen AMA1-biotinylated RON2 peptide binding. AID 720542. Potency, µM (titrated, usually from 58.2 µM), usual class: inhibitors; note: nearly all actives have a fitted effect of over 45% in size
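AMA1 (3D7) with his tag at 25 nM final met compounds first, then biotinylated RON2 peptide at 25 nM; detection used donor plus acceptor beads, 10 µg/mL apiece, read by AlphaScreen after 30 min at room temperature.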
Pf growth 48h – P. falciparum growth inhibition at 48 hours (one generation). Potency, µM (titrated, usually from 28.7 µM), most hits filed as inhibitors. P. falciparum luciferase growth in erythrocytes, 48 h. 310,000 tested, 5.9% active. AID 504832
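Luciferase-expressing P. falciparum in infected erythrocytes (2% hematocrit, 0.1% parasitemia final) in RPMI 1640/0.5% Albumax were exposed to compound for 48 hours at 37 C, 5% CO2; growth read as luminescence.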
A number is an active result; i = inactive; ? = inconclusive; nt = not tested or not shown; [ ] = another dose, or the depositor's remark. Shown are actives, neighbours in structure and some others; about 11% of the full set was active somewhere. Calls come from the whole dose curve; as a rule, active = well fitted curve in the direction sought with a large enough effect; inconclusive = small, poorly fitted or top-dose-only effect, or another doubt; inactive = no such curve, though single readings can be large; an effect the other way counts as inactive or inconclusive.

SMILES | Pf growth 96h | HCV inhibitor | AMA1 RON2 block | Pf growth 48h
CC(C)C[C@@H]1CN(CCCC[C@H]2CNC(=O)C(=O)N2CCC2CCCCC2)C(=O)C(=O)N1Cc1ccccc1 | nt | nt | i | nt
CCCCn1c(N)c(N(CC(C)C)C(=O)C2CC(=O)N(Cc3ccccc3)C2)c(=O)[nH]c1=O (centres undefined) | i | ? | i | ?
Cc1ccc(N2NC(C)(c3cccs3)NC2=S)cc1 (centres undefined) | ? | i | i | i
CCCCCCCCCCCCCCCCCCCCCC(=O)Nc1ccn([C@@H]2O[C@H](CO)[C@@H](O)[C@@H]2O)c(=O)n1 | i | nt | nt | i
COc1cccc(-c2noc(C3CCCN(C(=O)CC(C)(C)C)C3)n2)c1 (centres undefined) | i | 10µM | i | i
Cc1cc(C(=S)N2CCOCC2)c(C)n1-c1ccc(Cl)cc1 | i | i | i[11.6 µM] | ?
Nc1ccc2nc(Cc3ccccc3)[nH]c2c1 | 10.4µM | ? | i | 9.28µM
COc1ccc(NC(=O)C2Cc3c(-c4cccc(F)c4)ccnc3O2)cc1 (centres undefined) | nt | nt | i | nt
CCCC(=O)N(C)c1nnc(-c2ccc(OC)cc2)s1 | 10.4µM | i | i | i
CC1CCCCN1C(=O)Cn1cc(C#N)c2ccccc21 (centres undefined) | i | i | i | i
CN(Cc1c(O)ccc2c1oc(=O)c1ccccc12)C1CCCCC1 | ? | i | 21µM | 5.2µM
Cc1ccc(-n2nc3c(=O)n(CCCC(=O)NC4CCC(C)CC4)nc(C)c3c2C)cc1 (centres undefined) | i | i | i | ?
COc1ccc(C[C@H]2CN3C(=NC[C@@H]3Cc3ccccc3)N2CCNC(=O)c2ccc(C)c(Br)c2)cc1 | 5.22µM | ? | i | ?
Cc1cccc(N2CCN(C(=O)C3CCN(S(=O)(=O)N4CCOCC4)CC3)CC2)c1C | ? | 10µM | i | i
Cc1cccc(NS(=O)(=O)c2cccc(C(=O)NCC3(N4CCOCC4)CCCCC3)c2)c1 | nt | ? | i | nt
CCOC(=O)N1CCN(C(=O)CSc2ccc(C(=O)OC)cc2[N+](=O)[O-])CC1 | 4.65µM | i | i | i
Cc1c(N=N/C(C(=O)Nc2ccccc2)=C(/O)c2ccccc2)c(=O)n(-c2ccccc2)n1C | 3.7µM | i | i | ?
CCC(C)Sc1ccc(-c2nc3ccc(C)cn3c2NCc2ccccc2)cc1OC (centres undefined) | 4.65µM | 3.98µM | i | 3.7µM
COc1ccc(C2/C(=C(/O)c3ccc(Br)cc3)C(=O)C(=O)N2C)cc1 (centres undefined) | 0.93µM | i | i | i
CCC(C(=O)NCCCN(CC)Cc1ccccc1)n1nc(C)c2sc3ccccc3c2c1=O (centres undefined) | i | ? | i | 10.4µM
Cc1ccc(C)c(NC(=S)NC2CC3CCC(C2)N3Cc2ccco2)c1 (centres undefined) | 12µM | i | i | ?
COc1ccc(S(=O)(=O)/N=C2/NC(=O)/C(=C/c3ccco3)S2)cc1 | i | i | i | i
Cc1cc(C(=O)Nc2sc3c(c2C#N)CCC(C(C)(C)C)C3)no1 (centres undefined) | 10µM | i | i | nt
CCOC(=O)c1c(NC(=O)C(C)OC(=O)C2=COCCO2)sc2c1CCCC2 (centres undefined) | ? | 13µM | i | ?
CCCN(C(=O)c1nc2nc(C)cc(C)n2n1)c1c(N)n(Cc2ccccc2)c(=O)[nH]c1=O | i | i | i | i
SMILES | Pf growth 96h | HCV inhibitor | AMA1 RON2 block | Pf growth 48h
O=C(N/N=C/c1ccc(-c2cccc(C(F)(F)F)c2)o1)c1ccccc1O | i | i | i | 8.3µM
ClC1=CN(C2=NCCC2)CC1 | nt | nt | i | nt
COc1ccc(N(CC(=O)Nc2ccc(Cc3ccncc3)cc2)S(=O)(=O)c2ccccc2)cc1 | i | ? | i | 13.1µM
CSc1nc(N(C)NC(=O)c2ccccc2)c2ccccc2n1 | ? | ? | i | ?
Cn1c(CC(=O)Nc2ccccc2)nnc1SCC(=O)NC1CCCC1 | i | i | i | i
O=C1N(Cc2cccc(Cl)c2)C[C@@H]2C[C@@H](c3cccn3-c3cccnc3)N3CCC[C@@]123 | i | 10µM | i | 9.3µM
CC(=O)Nc1ccc(S(=O)(=O)N2CCN=C2c2ccccc2)cc1 | 14.7µM | i | i | i
O=C(Nc1cc(S(=O)(=O)Nc2ccccc2F)ccc1Cl)c1ccc(F)cc1F | nt | i | i | nt
O=S(=O)(c1ccc(Cl)cc1)c1cnc2ccccc2n1 | 10µM | ? | i | ?
O=C(C1CCCN(S(=O)(=O)c2ccc(Cl)cc2)C1)N(Cc1cccs1)C1CC1 (centres undefined) | i | 10µM | i | 13µM
Cc1ccc(-n2c(C)cc3c2CCCC3=O)cc1 | i | i | i | 10µM
CCCC(=O)Nc1cccc(S(=O)(=O)N(C)c2ccccc2)c1 | i | ? | i | i
Cc1ccc(-n2nc3c(=O)n(CCCC(=O)NCC(C)c4ccccc4)nc(C)c3c2C)cc1 (centres undefined) | i | 22.4µM | i | ?
